Test [1] can be described thus: antimalarial activity against Dd2 strain (AID 2302;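 active means growth inhibition above 50% at the single 2 µM test dose, taken to imply half-maximal potency below 2 µM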;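 further: 0% = DMSO untreated growth and 100% = chloroquine plus artemisinin killed control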). As to conditions: P. falciparum Dd2 in RBCs, LDH growth readout, 72 h; at 2 µM; hits give high values.
A short description of test [2]: HepG2 cytotoxicity, primary screen, cytotoxicity control for P. falciparum antimalarial project, cell-based, ATP luminescence (AID 2303;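 active means inhibition above 50%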;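 further: 0% = DMSO wells and 100% = digitonin-killed cells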). The following applies: HepG2 viability, 24-48 h, at 10 µM, hits give high values.
Test [3] addresses L-lactate dehydrogenase (Plasmodium falciparum (isolate CDC / Honduras)) (UniProt Q27743). As to the kind of experiment: PfLDH activity inhibition – cell lysate, 3D7 strain, counter-screen for P. falciparum growth inhibition project (AID 2304).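 Further: 0% = vehicle and 100% = reference inhibitor.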 The following applies: P. falciparum 3D7 crude extract, LDH APAD/NBT absorbance; at 2 µM; hits give high values. For orientation: A counterscreen serves to expose hits that act by an unwanted route or on another target.

The nature of test [4]: inhibition of 3D7 malaria parasite growth – strain 3D7 (AID 2306).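 Further: 0% = DMSO wells and 100% = chloroquine plus artemisinin control wells.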 As to conditions: P. falciparum 3D7 erythrocytic growth, LDH absorbance, 72 h; at 2 µM; hits give high values.
Test [5] addresses Calcium-dependent protein kinase 1 (Plasmodium falciparum (isolate 3D7)) (UniProt P62344). The test is described as follows: PfCDPK1 kinase inhibitors, biochemical, TCAMS library (AID 1159585; cut-off not given, nearly all actives have IC50 up to about 0.98 µM;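 further: inhibitors leave more ATP so luminescence rises with inhibition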). The following applies: recombinant PfCDPK1, Kinase-Glo ATP depletion luminescence. On the technique in general: In Kinase-Glo more light means more ATP remaining.
In test [6] the target is Plasmodium falciparum protein kinase 6 (PK6, PF3D7_1337100) (UniProt Q8IDW1). The test is described as follows: PfPK6 kinase inhibitors, biochemical, TCAMS library (AID 1159586). As to conditions: recombinant PfPK6, Kinase-Glo ATP depletion luminescence.
Chain of Plasmodium falciparum protein kinase 6 (PK6, PF3D7_1337100) (Q8IDW1 1-305): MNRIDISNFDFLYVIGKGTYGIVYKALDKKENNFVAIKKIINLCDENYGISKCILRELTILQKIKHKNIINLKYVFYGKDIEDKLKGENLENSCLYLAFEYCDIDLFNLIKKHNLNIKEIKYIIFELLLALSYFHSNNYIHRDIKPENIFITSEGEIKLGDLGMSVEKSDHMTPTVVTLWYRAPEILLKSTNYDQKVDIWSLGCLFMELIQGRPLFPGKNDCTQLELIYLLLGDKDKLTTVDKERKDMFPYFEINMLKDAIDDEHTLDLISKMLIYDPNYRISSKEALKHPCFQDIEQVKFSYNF
The target in test [7] is Protein kinase 7 (PK7), Plasmodium falciparum 3D7 (PF3D7_0213400) (UniProt Q7YTF7). As to the kind of experiment: inhibition of Plasmodium PK7 catalytic activity – biochemical, TCAMS antimalarial set, Kinase-Glo luminescence (AID 1159587). The following applies: recombinant PfPK7, Kinase-Glo ATP depletion luminescence.
Chain of Protein kinase 7 (PK7), Plasmodium falciparum 3D7 (PF3D7_0213400) (Q7YTF7 1-343): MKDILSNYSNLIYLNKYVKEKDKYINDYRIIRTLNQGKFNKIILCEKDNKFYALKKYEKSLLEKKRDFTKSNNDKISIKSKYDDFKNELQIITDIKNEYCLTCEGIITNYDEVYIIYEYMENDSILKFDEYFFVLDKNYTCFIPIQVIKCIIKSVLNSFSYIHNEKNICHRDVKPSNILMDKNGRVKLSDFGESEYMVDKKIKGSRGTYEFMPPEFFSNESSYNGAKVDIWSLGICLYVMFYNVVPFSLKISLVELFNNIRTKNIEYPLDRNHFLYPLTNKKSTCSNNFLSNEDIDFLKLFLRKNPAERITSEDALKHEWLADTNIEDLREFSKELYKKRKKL
Test [8] deals with Calcium-dependent protein kinase 4 (Plasmodium falciparum (isolate 3D7)) (UniProt Q8IBS5). As to the kind of experiment: PfCDPK4 kinase inhibitors, biochemical, TCAMS library (AID 1159588; cut-off not given, nearly all actives have IC50 up to about 0.91 µM). As to conditions: recombinant PfCDPK4, Kinase-Glo ATP depletion luminescence.
Chain of Calcium-dependent protein kinase 4 (Plasmodium falciparum (isolate 3D7)) (Q8IBS5 whole entry, looked up): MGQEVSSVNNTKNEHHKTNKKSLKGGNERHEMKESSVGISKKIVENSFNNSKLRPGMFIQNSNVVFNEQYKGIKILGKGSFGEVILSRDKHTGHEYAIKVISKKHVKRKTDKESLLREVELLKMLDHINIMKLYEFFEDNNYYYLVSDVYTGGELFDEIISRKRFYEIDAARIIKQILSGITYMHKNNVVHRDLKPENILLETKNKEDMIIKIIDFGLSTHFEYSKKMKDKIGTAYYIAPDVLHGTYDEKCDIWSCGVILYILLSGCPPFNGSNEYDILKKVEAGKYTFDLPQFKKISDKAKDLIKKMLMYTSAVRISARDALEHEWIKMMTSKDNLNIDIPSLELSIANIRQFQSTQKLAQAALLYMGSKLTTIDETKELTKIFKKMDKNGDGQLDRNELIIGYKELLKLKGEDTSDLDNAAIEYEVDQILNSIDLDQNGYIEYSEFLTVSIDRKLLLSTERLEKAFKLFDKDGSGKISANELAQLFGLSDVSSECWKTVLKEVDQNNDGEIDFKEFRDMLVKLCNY

SMILES strings stand for the structures. Values without a mark were called inactive. For some of these results: Entries with a potency or affinity are not part of this list. The source made the active and inactive calls. Unless noted, how the calls were made is not given here.

Chain of Calcium-dependent protein kinase 1 (Plasmodium falciparum (isolate 3D7)) (P62344 whole entry, looked up): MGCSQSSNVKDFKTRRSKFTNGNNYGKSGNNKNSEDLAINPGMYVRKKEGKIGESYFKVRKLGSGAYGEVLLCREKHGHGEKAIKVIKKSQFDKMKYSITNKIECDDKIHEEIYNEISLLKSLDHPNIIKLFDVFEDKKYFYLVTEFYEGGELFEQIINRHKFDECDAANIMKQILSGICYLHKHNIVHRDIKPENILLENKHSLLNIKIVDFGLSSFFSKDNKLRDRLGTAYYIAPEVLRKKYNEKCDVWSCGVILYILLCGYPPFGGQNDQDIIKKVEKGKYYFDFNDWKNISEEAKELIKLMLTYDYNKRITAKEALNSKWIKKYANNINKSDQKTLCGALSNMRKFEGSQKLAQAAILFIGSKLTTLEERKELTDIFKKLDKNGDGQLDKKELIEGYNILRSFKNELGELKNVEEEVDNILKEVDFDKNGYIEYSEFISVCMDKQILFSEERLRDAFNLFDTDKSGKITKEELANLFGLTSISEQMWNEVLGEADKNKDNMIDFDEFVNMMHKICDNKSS
Chain of L-lactate dehydrogenase (Plasmodium falciparum (isolate CDC / Honduras)) (Q27743 whole entry, looked up): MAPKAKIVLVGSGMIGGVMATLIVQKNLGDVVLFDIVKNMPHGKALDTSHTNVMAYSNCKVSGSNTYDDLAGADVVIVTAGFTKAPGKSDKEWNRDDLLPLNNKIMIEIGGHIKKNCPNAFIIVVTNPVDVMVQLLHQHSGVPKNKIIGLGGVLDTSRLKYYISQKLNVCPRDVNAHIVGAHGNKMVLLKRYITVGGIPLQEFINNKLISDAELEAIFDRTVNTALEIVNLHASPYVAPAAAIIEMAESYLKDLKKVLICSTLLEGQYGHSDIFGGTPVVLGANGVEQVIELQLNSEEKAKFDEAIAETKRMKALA

For the compound `CN(CCCN(C)c1cc(NC(=O)c2cccc(F)c2)ccn1)Cc1cccc(O)c1`, the growth inhibition in test [1] is 4%; in test [4], 92% (active). The inhibition (in general, the change of the read-out against control, counted positive when it falls) in test [2] is -3%; in test [3], -1%. Moreover, the result in test [5], in test [6], in test [7] and in test [8] was inactive.
With `CCn1c(=O)c(C(=O)Nc2cc(Cl)c(OC)cc2OC)nc2ccccc21`, the growth inhibition is 84% (active) in test [1] and 86% (active) in test [4]. Further, the inhibition was 19% in test [2] and 6% in test [3]. Moreover, the result in test [5], in test [6], in test [7] and in test [8] was inactive.
With `c1ccc(CN2CCC(NCc3ccccc3-c3cccc(CNC4CCCC4)c3)CC2)cc1`, the growth inhibition in test [1] was 59% (active); in test [4], 101% (active). Moreover, the inhibition in test [2] was 35%; in test [3] it was 6%. The outcome in test [5], in test [6], in test [7] and in test [8] was inactive.
Turning to `O=C(CC(=O)Nc1cc(Cl)cc(Cl)c1)Nc1cc(Cl)cc(Cl)c1`, the growth inhibition in test [1] was 96% (active); in test [4], 95% (active). Moreover, the inhibition in test [2] was -4%; in test [3], -2%. Further, the result in test [5], in test [6], in test [7] and in test [8] was inactive.
For the compound `Cn1cccc1C(=O)C(=O)Nc1ccc(-c2ccc(-c3nc4ccc(F)cc4[nH]3)cc2)cc1`, the results for the growth inhibition in test [1] and in test [4] were 33% and 92% (active), respectively. Further, the results for the inhibition in test [2] and in test [3] were 44% and -3%, respectively. The outcome in test [5], in test [6], in test [7] and in test [8] was inactive.
Turning to `CN1CCCN(Cc2ccc(-c3ccc(NS(=O)(=O)c4cccc5cccnc45)cc3)cc2)CC1`, the growth inhibition in test [1] was 85% (active); in test [4] it was 99% (active). The values for the inhibition in test [2] and in test [3] were 35% and 5%, respectively. Further, the outcome in test [5], in test [6], in test [7] and in test [8] was inactive.
Consider `Cc1ccc(C(=O)NCC2CCN(c3ccc(C(F)(F)F)cc3NC(=O)c3ccco3)CC2)cn1`, for which the growth inhibition in test [1] was 73% (active); in test [4], 91% (active). The inhibition in test [2] was 9%; in test [3], 0%. Moreover, the outcome in test [5], in test [6], in test [7] and in test [8] was inactive.
Take `COc1cc2c(cc1S(=O)(=O)c1ccc(COc3ccc(C(F)(F)F)cc3)cc1)CNCC2`: the values for the growth inhibition in test [1] and in test [4] were 89% (active) and 103% (active), respectively. Further, the values for the inhibition in test [2] and in test [3] were 32% and 5%, respectively. The result in test [5], in test [6], in test [7] and in test [8] was inactive.
For `COc1ccc2nccc(NC(=O)C3CCC(NCc4ccc5c(c4)NC(=O)CS5)CC3)c2c1` (stereo not given), the growth inhibition in test [1] is 19%; in test [4] it was 94% (active). The inhibition in test [2] is 0%; in test [3], -4%. For the same compound, the result in test [5], in test [6], in test [7] and in test [8] was inactive.
Turning to `O=C(N[C@@H](Cc1ccccc1)C(=O)NC1CCCCCC1)c1ccc(O)c(-c2cccc(C(F)(F)F)c2)c1`, the growth inhibition was 70% (active) in test [1] and 98% (active) in test [4]. For the same compound, the inhibition in test [2] is -10%; in test [3] it was -1%. The result in test [5], in test [6], in test [7] and in test [8] was inactive.
Consider `COc1cccc(OC(C)(C)c2nc(N[C@@H](C)c3ccccc3)c3cn[nH]c3n2)c1`, for which the results for the growth inhibition in test [1] and in test [4] were 69% (active) and 89% (active), respectively. The inhibition in test [2] is 44%; in test [3] it was -4%. In addition, the result in test [5], in test [6], in test [7] and in test [8] was inactive.
As for `Cc1nc(N)nc(N)c1-c1cccc(Cl)c1`, the growth inhibition in test [1] was -1%; in test [4] it was 88% (active). Moreover, the inhibition in test [2] was 60% (active); in test [3], 2%. Further, the outcome in test [5], in test [6], in test [7] and in test [8] was inactive.
`Cc1ccc(C(=O)N2CCc3cc4nccc(N5CCN6CCC[C@H]6C5)c4cc32)cc1`: the growth inhibition in test [1] is 13%; in test [4], 95% (active). Also, the inhibition is 5% in test [2] and -5% in test [3]. The result in test [5], in test [6], in test [7] and in test [8] was inactive.
`CN(Cc1ccccc1)C1CCN(c2cc(NC(=O)c3cccc(F)c3)ccn2)CC1`: the growth inhibition in test [1] was 3%; in test [4] it was 93% (active). Besides, the inhibition was 2% in test [2] and -2% in test [3]. Also, the outcome in test [5], in test [6], in test [7] and in test [8] was inactive.
As for `O=C(C1CCCCC1)N1CCOC(CCN2CCC(c3ccccc3)CC2)(c2ccc(Cl)c(Cl)c2)C1` (stereo not given), the figures for the growth inhibition in test [1] and in test [4] were 86% (active) and 92% (active), respectively. Besides, the inhibition in test [2] and in test [3] was 6% throughout. Also, the outcome in test [5], in test [6], in test [7] and in test [8] was inactive.
`O=C(CCc1cccnc1)Nc1cccc(-c2ccc(-c3nc4ccc(C(F)(F)F)cc4[nH]3)s2)c1`: the growth inhibition in test [1] was 13%; in test [4], 89% (active). Further, the inhibition in test [2] is 35%; in test [3], 2%. The outcome in test [5], in test [6], in test [7] and in test [8] was inactive.
Turning to `CC(C)(C)c1ccc(-c2ccccc2CNC(=O)c2cccc(O)c2)cc1`, the growth inhibition in test [1] is 88% (active); in test [4], 99% (active). The values for the inhibition in test [2] and in test [3] were 3% and -2%, respectively. For the same compound, the outcome in test [5], in test [6], in test [7] and in test [8] was inactive.
On to `CN1CCC(Oc2ccc(CN3CC[C@H](NC(=O)c4cc(F)cc(F)c4)C3)c3ccccc23)C1` (stereo not given in full), for which the growth inhibition in test [1] is 23%; in test [4], 98% (active). Further, the figures for the inhibition in test [2] and in test [3] were 26% and 5%, respectively. In addition, the result in test [5], in test [6], in test [7] and in test [8] was inactive.
Turning to `Cc1cccc2[nH]c(-c3cccc(-c4cccc(CNCCc5ccncc5)c4)c3)nc12`, the growth inhibition is 99% (active) in test [1] and 101% (active) in test [4]. For the same compound, the inhibition in test [2] is 20%; in test [3], -2%. Besides, the outcome in test [5], in test [6], in test [7] and in test [8] was inactive.
For `CCCC[C@@H](C(=O)NCCc1ccc(Cl)cc1)N1C(=O)CCC1C(=O)Nc1ccc(Cl)c(Cl)c1` (stereo not given in full), the growth inhibition in test [1] is 2%; in test [4], 95% (active). In addition, the inhibition is 4% in test [2] and 2% in test [3]. Further, the result in test [5], in test [6], in test [7] and in test [8] was inactive.

The values are drawn from PubChem BioAssay.
